TRPML1 inh: inhibitors of human TRPML1 channel; Q9GZU1; TRPML1-inducible cells, Ca2+ dye fluorescence, FDSS; hits give low values; inhibition of EC80 agonist-evoked calcium signal; activity change, negative = inhibition, % (no concentration beside the values); actives 0.02% (n = 390,000); AID 624415; in the data active = activity change below about -50%; inconclusive = between about -30% and that limit;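 note: stimulus is agonist 54-4 at its EC80 concentration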
Target sequence (Q9GZU1 whole entry, looked up): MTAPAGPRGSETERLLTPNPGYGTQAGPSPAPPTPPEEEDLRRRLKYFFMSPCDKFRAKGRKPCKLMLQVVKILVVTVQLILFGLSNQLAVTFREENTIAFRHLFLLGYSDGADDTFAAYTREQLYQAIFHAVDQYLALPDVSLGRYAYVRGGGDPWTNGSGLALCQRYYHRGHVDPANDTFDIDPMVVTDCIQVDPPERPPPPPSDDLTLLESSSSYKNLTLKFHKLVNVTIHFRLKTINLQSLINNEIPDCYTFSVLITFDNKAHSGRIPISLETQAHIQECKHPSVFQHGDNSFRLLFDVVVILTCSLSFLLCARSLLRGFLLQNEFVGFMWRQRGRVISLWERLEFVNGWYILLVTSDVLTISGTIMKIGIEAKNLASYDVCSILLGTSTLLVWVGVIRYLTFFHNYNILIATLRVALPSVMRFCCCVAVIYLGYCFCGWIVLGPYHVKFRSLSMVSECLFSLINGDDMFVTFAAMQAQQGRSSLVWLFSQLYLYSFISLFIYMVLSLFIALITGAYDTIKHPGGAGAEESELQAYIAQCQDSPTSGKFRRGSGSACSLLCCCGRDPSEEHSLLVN
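TRPML1-DL cells, Tet-induced overnight (~16 h, 37 °C) at 1,500 cells/well, were loaded with Ca8 no-wash dye plus quencher for 45-90 min at room temperature. Compounds were pinned during FDSS kinetic reading; agonist 54-4 at EC80 (4 uM final) then added.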
Vif-A3F inh: inhibitors of Vif-A3F interaction | HeLa A3F-eYFP + Vif (tagged APOBEC3F with the HIV-1 protein that degrades it), YFP fluorescence increase | actives 0.2% (n = 390,000) | AID 602313 | Potency, µM (series often up to 46.1 µM); note: nearly all actives have a fitted effect of over 65% in size
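HeLa cells stably expressing A3F-eYFP plus Vif, plated and incubated overnight at 37 deg C, then exposed to compounds overnight at 37 deg C. Blocked degradation read as raised yellow fluorescence (Ex 488/Em 500-530).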
Glioma ERSR ind: ER stress response induction in glioma. U87-MG GRP78 promoter luciferase reporter, 16 h. Potency, µM, actives largely listed as activators. actives 0.02% (n = 420,000); note: series mostly up to about 76 µM; nearly all actives have a fitted effect of over 35% in size
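ERSR induction read as luciferase luminescence (Bright-Glo, 10 min at room temperature) in stably transfected human U87-MG glioma cells exposed to compounds for 16 h, using GRP78 as sensor.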
Vif-APOBEC3G blk: inhibitors of Vif-APOBEC3G interaction; Q9HC16; HeLa A3G-eYFP + Vif (tagged APOBEC3G with the HIV-1 protein that degrades it), YFP fluorescence, overnight; Potency, µM (top dose mostly 46.1 µM), hits mostly inhibitors; actives 0.076% (n = 410,000); AID 602310; note: nearly all actives have a fitted effect of over 60% in size
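Read-out is eYFP fluorescence (Ex 488/Em 500-530) from Vif-expressing HeLa A3G-eYFP cells; more signal means A3G escaped Vif-mediated degradation. Cells plated overnight, compound pinned in, incubated overnight at 37 deg C.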
ALOX12 inh: blocks human arachidonate 12S-lipoxygenase; P18054; purified 12hLO, xylenol orange hydroperoxide absorbance; Potency, µM (top dose mostly 108 µM), usual class: inhibitors; actives 1.1% (n = 580,000); AID 1671190
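Purified human 12hLO at 150 nM in 25 mM Hepes, 0.01% Triton X-100, pH 7.0, preincubated 15 min at room temperature with compound. Reaction started with 40 uM arachidonic acid, 30 min at room temperature. Hydroperoxide measured by Fe-xylenol orange, 573/405 nm absorbance ratio.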
TRPML1 ag: activates the human TRPML1 channel; TRPML1-expressing cells, Ca2+ dye fluorescence, FDSS; actives 0.12% (n = 410,000); activation, % (test concentration not listed); Q9GZU1; AID 624414; in the data active = activation above about 50%; inconclusive = mostly about 30% to 49%
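In this qHTS format, compounds were pin-transferred onto Ca8-dye-loaded TRPML1-DL cells induced with Tet overnight, and intracellular Ca2+ fluorescence was recorded kinetically for 110 s after a 10 s baseline. A subsequent 4uM final 54-4 (EC80) addition followed by a second 110 s read served as the antagonist phase.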
Numbers stand for hits; 0 = inactive; ? = inconclusive; - = no result given. Hits are enriched below; roughly 1.3% of the tested compounds scored in any of these assays. Unless noted, calls come from the whole dose curve; as a rule, active = well fitted curve in the direction sought with a large enough effect; inconclusive = small, poorly fitted or top-dose-only effect, or another doubt; inactive = no such curve, though single readings can be large; an effect the other way counts as inactive or inconclusive.

SMILES	TRPML1 inh	Vif-A3F inh	Glioma ERSR ind	Vif-APOBEC3G blk	ALOX12 inh	TRPML1 ag
O=S(=O)(NCC1(N2CCOCC2)CCCCC1)c1ccc(Cl)cc1C(F)(F)F	0	0	0	0	0	80.8
O=C(OC1CCCCC1)c1nn(-c2ccccc2)c(=O)c2ccccc12	-	-	-	-	0	-
O=C(Nc1cccc(C(F)(F)F)c1)c1c(-c2ccc(F)cc2)nc2n1CCS2(=O)=O	-	-	-	-	0	-
C/C=C/C=C/C(=O)OCC(=O)c1ccc2c(c1)OCO2	-	-	-	-	0	-
CN1C(=O)Cc2cc(-c3csc(NC(C)(C)C)n3)ccc21	-	-	-	-	11µM	-
COc1ccc(NC(=O)[C@@H]2C[C@@H](c3cccc(C(F)(F)F)c3)N(C)C2)cc1	-	-	-	-	0	-
COc1ccc2[nH]c(=O)c(-c3nnn(-c4ccccc4)n3)cc2c1	0	0	0	0	0	0
N#CC(=Cc1ccccn1)c1nc(-c2ccc(Cl)cc2)cs1	0	?	0	5.62µM	?	0
CC1(C)CC(=Cc2ccccc2[N+](=O)[O-])C(=O)c2ccccc21	0	0	0	0	?	0
CC1(C)CC(=O)C2=C(C1)NC(=S)C(C#N)C21CCCCC1 (stereo not drawn)	0	0	0	0	7.9µM	0
COc1ccc2c3c([nH]c2c1)[C@@H](CO)N(Cc1ccccc1)CC31CN(C(=O)Cc2ccccc2)C1	-	-	-	-	5.01µM	-
CCCN1CCc2c(sc(NC(=O)c3ccc(S(=O)(=O)N4CCN(C(=O)OCC)CC4)cc3)c2C(N)=O)C1	0	10µM	0	?	?	0
CC(Oc1ccc(C#N)cc1)C(=O)NC1CCC2CCCCC2C1 (stereo not drawn)	-	-	-	-	0	-
Cc1nnc(SCc2ccc(Cl)c(Cl)c2)s1	0	0	0	0	0	0
CC(C)c1ccc(S(=O)(=O)N2CCN(C(=O)CNC(=O)NCc3ccc(F)cc3)CC2)cc1	-	-	-	-	0	-
CN1C(=O)Cc2cc(-c3csc(-c4ccc(F)cc4)n3)ccc21	-	-	-	-	0	-
CCOC(=O)N1CCN(S(=O)(=O)c2ccc(C(=O)Nc3sc4c(c3C(N)=O)CCN(CC)C4)cc2)CC1	0	?	0	?	0	0
CN(C)CC1(O)CCCN(Cc2ccc(Oc3ccc(Cl)cc3)cc2)C1 (stereo not drawn)	-	-	-	-	0	-
c1ccc(-c2nc(NCc3ccco3)c3oc4ccccc4c3n2)cc1	0	0	0	0	7.1µM	0
NS(=O)(=O)c1ccc(CCNC(=O)CSc2ccccc2)cc1	0	0	0	0	0	0
S=C(NCCN1CCOCC1)N1CCN(c2cccc(Cl)c2)CC1	0	0	0	0	5.6µM	0
S=C(Nc1nc2c(s1)CCCC2)NC1CC1	0	?	0	0	45µM	0
Cc1ccc(C)c(/C=C/C(=O)c2cccc([N+](=O)[O-])c2)c1	-	-	-	-	0	-
CC(=O)C1=C(C)N(Cc2ccc(Br)cc2)C(=S)NC1c1ccc(F)cc1 (stereo not drawn)	-	-	-	-	35µM	-
COC(=O)c1ccccc1NC(=O)Cn1c(=O)cc(-c2ccccc2)c2c(C)nn(C)c21	0	0	0	0	?	0
SMILES	TRPML1 inh	Vif-A3F inh	Glioma ERSR ind	Vif-APOBEC3G blk	ALOX12 inh	TRPML1 ag
C/C(=N\NC(=O)c1cc2c(s1)CCC(C)C2)c1ccncc1 (stereo not drawn)	0	0	0	0	1.8µM	0
S=c1[nH]c2ccccc2n1CCOc1ccccc1	0	0	0	0	40µM	0
C=CCN1C(=O)/C(=C2/Sc3ccc(OC)cc3N2C)SC1=Nc1cccc(O)c1	0	11µM	0	11µM	0	0
Cc1nc(NC2CCCC2)sc1C(=O)NCc1ccncc1	-	-	-	-	0	-
CC(/C=N/n1c(-c2cccnc2)n[nH]c1=S)=C\c1ccccc1	0	0	0	0	0	0
O=C1ON=C(c2ccccc2)/C1=C/c1ccc(O)cc1	-	0	0	?	44.7µM	-
Cc1csc(NC(=O)c2cc(-c3ccco3)nc3ccccc23)n1	0	0	0	0	25µM	0
COc1ccc(C2=NN(C(=O)CSc3nc4ccccc4[nH]3)C(c3ccco3)C2)cc1 (stereo not drawn)	-	-	-	-	0	-
CCc1c(C(=O)NC(C)C)csc1C	-	-	-	-	0	-
O=C(COc1ccc(Cl)cc1Cl)Nc1ccc2c(c1)N(C(=O)c1cccnc1)CCC2	-	-	-	-	0	-
O=S(=O)(c1ccc2c(c1)OCCO2)c1nc(-c2ccccc2)oc1NCCN1CCOCC1	-	-	-	-	25.1µM	-
CN(C)Cc1ccccc1CNC(=O)Cc1nn(C)c(=O)c2ccccc12	-	-	-	-	0	-
Cc1ccc(/C=C2/C(=O)ON=C2c2ccccc2)o1	0	0	0	0	10µM	0
